# This is one part of a sample in which hits are shown more often than they occur.
# mcGAS MS inh = mouse cGAS inhibition by mass spec. recombinant mouse cGAS, cGAMP by RapidFire MS. AID 1259397. Q8C6L5. 130,000 compounds, 0.18% hits. inhibition, % at 12.5 µM;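 active = inhibition of cGAS enzyme activity at or above 60%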;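 also: enzyme stimulated by 45 bp dsDNA with ATP and GTP substrates; cGAMP share of summed cGAMP plus half ATP and half GTP signals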
# Target sequence (Q8C6L5 whole entry, looked up): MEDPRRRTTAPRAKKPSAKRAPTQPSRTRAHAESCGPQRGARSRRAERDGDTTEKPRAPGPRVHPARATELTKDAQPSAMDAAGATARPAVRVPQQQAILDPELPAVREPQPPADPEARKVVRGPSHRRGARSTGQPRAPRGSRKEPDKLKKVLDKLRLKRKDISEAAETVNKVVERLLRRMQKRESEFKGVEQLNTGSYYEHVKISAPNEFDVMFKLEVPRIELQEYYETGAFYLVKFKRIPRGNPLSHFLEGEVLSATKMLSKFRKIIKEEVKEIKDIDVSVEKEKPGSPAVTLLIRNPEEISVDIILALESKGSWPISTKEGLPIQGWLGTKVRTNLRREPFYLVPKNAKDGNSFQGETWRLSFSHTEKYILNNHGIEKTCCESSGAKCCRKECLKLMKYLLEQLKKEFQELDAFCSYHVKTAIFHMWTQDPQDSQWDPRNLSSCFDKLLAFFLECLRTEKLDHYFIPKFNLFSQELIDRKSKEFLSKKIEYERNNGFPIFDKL
# Numbers stand for hits; i = inactive; ! = a repeat was not active.
SMILES,mcGAS MS inh
COc1cc(OC)c2cc(C=O)cnc2c1,i
CCN(CCn1cccn1)C(=O)C1CCN(c2ccccc2)C1=O (stereo not drawn),i
CC(=O)OC[C@H]1O[C@@H](Oc2cc(OC(C)=O)c3c(=O)cc(-c4ccc(OC(C)=O)cc4)oc3c2)[C@H](OC(C)=O)[C@@H](OC(C)=O)[C@@H]1OC(C)=O,i
Cc1cc(O)c(C2=Nc3ccccc3SC(c3ccc([N+](=O)[O-])cc3)C2)c(=O)o1 (stereo not drawn),i
Clc1c(-c2nnco2)sc2ccccc12,i
O=S(=O)(c1ccccc1O)C(F)(F)F,i
COC(=O)c1nc2n(n1)-c1ccccc1S(=O)(=O)N2,91.3
COc1ccc(C(=O)Nc2c(C)nc3c(C)cccn3c2=O)cc1OC,i
CCNC(=O)[C@@H]1C[C@H](N)CN1C(=O)C1CCN(C(=O)CC(C)C)CC1,i
NC(Cc1ccc(C(F)(F)F)cc1)c1csc(Nc2cnccn2)n1 (stereo not drawn),i
CCn1c(CN2CC(C)CC(C)C2)nc2c1c(=O)n(C)c(=O)n2C (stereo not drawn),i
CC(C)(C)N(Cc1ccccc1)C(=O)Nc1ccc(F)cc1F,i
S=c1[nH]nc2c3cnn(-c4ccccc4)c3ncn12,i
COc1ccc(C(C)=O)cc1CN1C(=O)C(C)ON=C1c1ccco1 (stereo not drawn),i
O=C(c1ccc[nH]1)N1CCc2onc(-c3ccccc3F)c2C1,i
Cc1cc(NCc2ccc(Cl)cc2)n(C2CCS(=O)(=O)C2)n1 (stereo not drawn),i
CCN1C(=O)NC(c2ccccc2[N+](=O)[O-])C(C(=O)OCCOC)=C1C (stereo not drawn),i
NC1(C(=O)N2CC[C@@H](c3ccc4ccccc4c3)[C@H](O)C2)CCCC1,i
N#CC(NC(=O)c1[nH]ncc1Br)c1cccc(Cl)c1 (stereo not drawn),i
O=C(OC[C@H]1O[C@H](OC(=O)c2cc(O)c(O)c(OC(=O)c3cc(O)c(O)c(O)c3)c2)[C@H](OC(=O)c2cc(O)c(O)c(OC(=O)c3cc(O)c(O)c(O)c3)c2)[C@@H](OC(=O)c2cc(O)c(O)c(OC(=O)c3cc(O)c(O)c(O)c3)c2)[C@@H]1OC(=O)c1cc(O)c(O)c(OC(=O)c2cc(O)c(O)c(O)c2)c1)c1cc(O)c(O)c(OC(=O)c2cc(O)c(O)c(O)c2)c1,96
Cc1ccc(S(=O)(=O)c2nnc(-c3ccccc3)s2)cc1,i
Cc1nc(CCN)cc(N2CCC(N3CCCC3)CC2)n1,i
Cc1ccc2n1CCn1cc(-c3ccccc3)cc1-2,77.4
COc1ccc(CN(C)Cc2nnc(C(C)C)o2)cc1OC(F)F,81
Cc1cc([N+](=O)[O-])nn1CC(=O)Nc1cc(C(F)(F)F)ccc1Cl,i
SMILES,mcGAS MS inh
CC1C(c2cccs2)=[N+]([O-])C(C)(c2ccc(Br)cc2)N1O (stereo not drawn),i
Cc1cc(O)c(C2=Nc3cc(C(F)(F)F)ccc3SC(c3ccc(O)c([N+](=O)[O-])c3)C2)c(=O)o1 (stereo not drawn),66.6
CC1(C)C2CCC1(C)C(NC(=O)c1ccc(-c3ccncc3)[nH]c1=O)C2 (stereo not drawn),i
Cc1cccc(N=Cc2nc(-c3cccc4ccccc34)oc2O)c1,88.0
Cc1ccc(CN=C(CC#N)c2ccc(F)cc2)cc1,i
CC(=O)N1CCCN(c2ccncc2N)CC1,i
COC(=O)c1cc2c(=O)n(-c3ccc(C(C)C)cc3)ccc2nc1C,i
COCCN(Cc1ccco1)S(=O)(=O)Cc1cccc(C)c1,89
C=CCn1c(=S)sc2c(=O)[nH]c(-c3ccc4c(c3)OCO4)nc21,i
CC(C)c1nc2oc3ccccc3c(=O)c2c(=O)n1-c1ccccc1,i
CC1Cc2ccccc2N1C(=O)CNc1ccc(C(=O)N(C)C)cc1 (stereo not drawn),i
O=C(O)c1ccccc1CN1CCCCC1CCn1cccn1 (stereo not drawn),i
Cn1nnnc1SCCNC(=O)CN1CCOc2ccccc2C1,i
Cc1ccccc1CC1(CO)CCCN(C(=O)CN2CCOc3ccccc3C2)C1 (stereo not drawn),i
CCn1ccnc1CN1CCCN(C(=O)C(C)N2CCOCC2)CC1 (stereo not drawn),i
c1coc(-c2cc(CSc3nnc(Cc4cccs4)n3C3CC3)no2)c1,i
CCSc1nnc2c(=O)[nH]c(=O)[nH]c2n1,84
CCc1cc(NC(C)c2cccc(N3CCOC3=O)c2)ncn1 (stereo not drawn),i
N#Cc1c(N)nc2c(c1N)C(Sc1ccccc1)c1ccc(O)cc1O2 (stereo not drawn),87
Cc1cc(C(C)(C)C)cc(C)c1C[n+]1ccc2ccccc2c1,i
CC1ON=C(c2ccco2)N(C/C=C/c2ccccc2)C1=O (stereo not drawn),i
COc1ccc(-n2c(-c3ccccc3C)n[nH]c2=S)cc1,i
NC(Cc1ccc(F)cc1)c1csc(Nc2ccc(C(F)(F)F)cn2)n1 (stereo not drawn),67.1
Cc1cc(Cl)ccc1N=Cc1nc(-c2ccccc2Br)oc1O,i
Cc1ccsc1[C@@H]1CCN(C2CCN(S(C)(=O)=O)CC2)C[C@H]1O,i
SMILES,mcGAS MS inh
COC(=O)Oc1cc2oc(=O)sc2cc1Br,i
O=c1c(-c2ccc(O)cc2)coc2cc(O)ccc12,i
COC(=O)[C@@H]1C[C@@H](NC(=O)c2cccc(C#CC(C)(C)O)c2)CN1C,i
O=[N+]([O-])c1cc2c3c(c1)C1C=CCC1C(c1ccccc1)N3CC1CC=CC21 (stereo not drawn),i
CCOCCOC(=O)C1=C(C)N(C)C(=O)NC1c1cccc([N+](=O)[O-])c1 (stereo not drawn),i
COc1cccc(COC(C)C(=O)Nc2cccc3cn[nH]c23)c1 (stereo not drawn),i
Cc1cccc(CN2CCN(C(=O)c3n[nH]c(=O)c4ccccc34)CC2)c1,i
OC(CNc1ccccn1)c1ccccc1 (stereo not drawn),i
COCCn1c(C)cc(O)c(C(c2ccc(C)cc2)N2CCCCC2)c1=O (stereo not drawn),i
O=c1c(-c2ccccc2)coc2cc(O)cc(O)c12,86
Cc1nc(C(=O)NC(c2ccc(Cl)cc2)c2cccnc2)cs1 (stereo not drawn),i
CCSc1nc2c(c(=O)n(C)c(=O)n2C)n1Cc1ccccc1,i
Cc1cc(NC(=O)c2ccco2)sc1C(=O)Nc1cccc(Cl)c1,i
CC[n+]1c2ccccc2cc2ccccc21,i
Cn1c(=O)c2c(ncn2CC(=O)NC(=O)NCc2ccco2)n(C)c1=O,i
Cc1cc(C)nc(NN=Cc2ccc(C3C=CCC3)s2)n1 (stereo not drawn),i
Cc1csc(SCC(=O)NC2CCCc3c2cnn3-c2ccc(F)cc2F)n1 (stereo not drawn),i
COC(=O)C1=C(C)NC(C)=C(C(=O)OCCN)C1c1ccccc1C(F)(F)F (stereo not drawn),i
O=c1cc(CCn2cccn2)nc(-c2ccc(CN3CCC[C@@H]3CO)cc2)[nH]1,89.0
COCCN(Cc1ccco1)C(=O)CNc1ccccc1Cl,i
CCCOC(=O)C1=C(C)N(C)C(=O)NC1c1ccc([N+](=O)[O-])cc1 (stereo not drawn),i
CCc1cc(=O)[nH]c2n[nH]c(=S)n12,i
COc1ccc(Cl)cc1CN1C(=O)CON=C1c1ncccc1C,i
COc1cc(CSc2nnnn2-c2ccccc2)ccc1OC(F)F,i
O=c1oc2ccc(O)cc2s1,i
SMILES,mcGAS MS inh
COC(=O)COc1c(C)cc(C(=O)O)cc1C,i
COc1ccc2[nH]c(-c3nn4c(C(C)C)nnc4s3)cc2c1,i
CCC1(O)CC(OC2CC(N(C)C)C(OC3CC(O)C(OC4CCC(=O)C(C)O4)C(C)O3)C(C)O2)c2c(cc3c(c2O)C(=O)c2c(O)cccc2C3=O)C1C(=O)OC (stereo not drawn),96.6
Cc1c(Cc2ccc(Cl)cc2)c(=O)n2c([nH]c3ccccc32)c1C#N,i
O=c1c(O)c(-c2ccc(O)cc2)oc2cc(O)cc(O)c12,i
O=C(c1n[nH]c(C2CC2)c1Cl)N1CCN(S(=O)(=O)c2ccccc2)CC1,i
CC(C)(O)CCOc1ccccc1S(=O)(=O)C(F)(F)F,72
COc1cc(CN(C)Cc2oc(CO)cc(=O)c2O)ccc1OC(F)F,i
O=C(CSc1ccccc1)NC1CCCN(CCc2ccccc2)C1 (stereo not drawn),i
CC[n+]1c(-c2ccccc2)c2cc(N)ccc2c2ccc(N)cc21,97!

# Screening results deposited in PubChem BioAssay by Fisher Drug Discovery Resource Center.
